# Reference: PubChem BioAssay AID1159580 (chemical genetic matrix, 2015)
# Screen size: about 5,500 compounds; about 2,000 (36%) were called active. Inconclusive results (about 18%) are left out. This is one part of the list. Values without a mark were called inactive. Cut-off read from the data, not from the text of the source: active = normalized growth mostly below about 0.91 (no sharp cut-off); inconclusive = no clear call, values can overlap the other calls; inactive = mostly above about 0.92.
# Assay: chemical genetic growth profiling, strain panel (AID 1159580);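 note: tested at 20 µM; growth read once vehicle control cultures reached saturation at 30 °C; 1 = growth at the plate median or of vehicle wells; lower values mean less growth of the strain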
# Conditions: S. cerevisiae deletion strains, growth OD
smiles,measurement,setting,value
N#Cc1c2ccccc2nc2ccccc12,normalized growth,"locus YAR019C, strain CDC15, hits give low values",0.818 (active)
same,normalized growth,"locus YBL105C, strain PKC1, hits give low values",0.834 (active)
same,normalized growth,"locus YBR135W, strain CKS1, hits give low values",0.808 (active)
same,normalized growth,"locus YBR136W, strain MEC1, hits give low values",0.827 (active)
same,normalized growth,"locus YBR160W, strain CDC28, hits give low values",0.823 (active)
same,normalized growth,"locus YDL017W, strain CDC7, hits give low values",0.834 (active)
same,normalized growth,"locus YDL028C, strain MPS1, hits give low values",0.825 (active)
same,normalized growth,"locus YDL101C, strain DUN1, hits give low values",0.832 (active)
same,normalized growth,"locus YDL108W, strain KIN28, hits give low values",0.826 (active)
same,normalized growth,"locus YDL132W, strain cdc53, hits give low values",0.885
same,normalized growth,"locus YDL214C, strain PRR2, hits give low values",0.743
same,normalized growth,"locus YDR052C, strain DBF4, hits give low values",0.829 (active)
same,normalized growth,"locus YDR054C, strain cdc34, hits give low values",0.781 (active)
same,normalized growth,"locus YDR226W, strain ADK1, hits give low values",0.825 (active)
same,normalized growth,"locus YDR477W, strain SNF1, hits give low values",0.678 (active)
same,normalized growth,"locus YER123W, strain YCK3, hits give low values",0.678
same,normalized growth,"locus YER133W, strain GLC7, hits give low values",0.717 (active)
same,normalized growth,"locus YFL009W, strain cdc4, hits give low values",0.813 (active)
same,normalized growth,"locus YFL029C, strain CAK1, hits give low values",0.813 (active)
same,normalized growth,"locus YFR003C, strain YPI1, hits give low values",0.831 (active)
same,normalized growth,"locus YFR019W, strain FAB1, hits give low values",0.844
same,normalized growth,"locus YFR028C, strain CDC14, hits give low values",0.832 (active)
same,normalized growth,"locus YGR040W, strain KSS1, hits give low values",0.716
same,normalized growth,"locus YGR052W, strain FMP48, hits give low values",0.736
same,normalized growth,"locus YGR092W, strain DBF2, hits give low values",0.196 (active)
same,normalized growth,"locus YHR030C, strain SLT2, hits give low values",0.693 (active)
same,normalized growth,"locus YHR079C, strain IRE1, hits give low values",0.599
same,normalized growth,"locus YHR082C, strain KSP1, hits give low values",0.72
same,normalized growth,"locus YHR205W, strain SCH9, hits give low values",0.807
same,normalized growth,"locus YIL147C, strain SLN1, hits give low values",0.822 (active)
same,normalized growth,"locus YJL095W, strain BCK1, hits give low values",0.561
same,normalized growth,"locus YJL128C, strain PBS2, hits give low values",0.87
same,normalized growth,"locus YJL157C, strain FAR1, hits give low values",0.675 (active)
same,normalized growth,"locus YJR016C, strain ILV3, hits give low values",0.816 (active)
same,normalized growth,"locus YJR066W, strain TOR1 (second series), hits give low values",0.728
same,normalized growth,"locus YJR066W, strain TOR1, hits give low values",0.615
same,normalized growth,"locus YKL048C, strain ELM1, hits give low values",0.746 (active)
same,normalized growth,"locus YKL067W, strain YNK1, hits give low values",0.744
same,normalized growth,"locus YKL101W, strain HSL1, hits give low values",0.761
same,normalized growth,"locus YKL193C, strain SDS22, hits give low values",0.803 (active)
same,normalized growth,"locus YKL203C, strain TOR2, hits give low values",0.693 (active)
same,normalized growth,"locus YLR113W, strain HOG1, hits give low values",0.638 (active)
same,normalized growth,"locus YLR133W, strain CKI1, hits give low values",0.737
same,normalized growth,"locus YLR403W, strain SFP1, hits give low values",0.605 (active)
same,normalized growth,"locus YML070W, strain DAK1, hits give low values",0.726
same,normalized growth,"locus YMR001C, strain CDC5, hits give low values",0.818 (active)
same,normalized growth,"locus YMR205C, strain PFK2 (second series), hits give low values",0.761
same,normalized growth,"locus YMR277W, strain FCP1, hits give low values",0.817 (active)
same,normalized growth,"locus YNL006W, strain LST8, hits give low values",0.829 (active)
same,normalized growth,"locus YNL020C, strain ARK1, hits give low values",0.717
same,normalized growth,"locus YNL161W, strain CBK1, hits give low values",0.823 (active)
same,normalized growth,"locus YNL183C, strain NPR1, hits give low values",0.584
same,normalized growth,"locus YNL207W, strain RIO2, hits give low values",0.822 (active)
same,normalized growth,"locus YNL222W, strain SSU72, hits give low values",0.825 (active)
same,normalized growth,"locus YNL307C, strain MCK1 (second series), hits give low values",0.649
same,normalized growth,"locus YOL078W, strain AVO1, hits give low values",0.803 (active)
same,normalized growth,"locus YOL136C, strain PFK27, hits give low values",0.742
same,normalized growth,"locus YOR061W, strain CKA2, hits give low values",0.677 (active)
same,normalized growth,"locus YOR119C, strain RIO1, hits give low values",0.749
same,normalized growth,"locus YOR231W, strain MKK1, hits give low values",0.587
same,normalized growth,"locus YOR329C, strain SCD5, hits give low values",0.829 (active)
same,normalized growth,"locus YPL031C, strain PHO85, hits give low values",0.616 (active)
same,normalized growth,"locus YPL153C, strain RAD53, hits give low values",0.659 (active)
same,normalized growth,"locus YPL204W, strain HRR25, hits give low values",0.693
same,normalized growth,"locus YPL209C, strain IPL1, hits give low values",0.833 (active)
same,normalized growth,"locus YPL256C, strain CLN2, hits give low values",0.708 (active)
same,normalized growth,"locus YPR025C, strain CCL1, hits give low values",0.82 (active)
same,normalized growth,"locus YPR106W, strain ISR1, hits give low values",0.862 (active)
same,normalized growth,"locus YPR111W, strain DBF20, hits give low values",0.843 (active)
same,normalized growth,"strain NNK1, hits give low values",0.846 (active)
same,normalized growth,"strain TSCII, hits give low values",0.811 (active)
